The source of these data is PubChem BioAssay.

Each structure is given as a SMILES string. The source made the active and inactive calls. Unless noted, how the calls were made is not given here.

A short description of experiment [1]: compound effects on lung adenocarcinoma cell viability – A549, calcein-AM fluorescence, 48 h, basal, profiling panel (AID 1162). Further: test concentration not given here. The following applies: higher = more signal.
Experiment [2] is described as follows: compound effects on differentiated 3T3-L1 adipocyte viability – cell-based, 3T3-L1 adipocytes, calcein-AM fluorescence, 48 h, basal, profiling panel (AID 1163). Further: test concentration not given here. The following applies: 3T3-L1 adipocytes viability, higher = more signal.
Experiment [3] can be described thus: compound effects on hepatocellular carcinoma cell viability – HepG2, calcein-AM fluorescence, 48 h, basal, profiling panel (AID 1164). Further: test concentration not given here. The following applies: higher = more signal.
A short description of experiment [4]: compound effects on multiple myeloma cell viability – MM1S, calcein-AM fluorescence, 48 h, basal, profiling panel (AID 1165).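 Further: viability of MM1S multiple myeloma cells under basal unstimulated conditions; test concentration not given here.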 The following applies: higher = more signal.
The nature of experiment [5]: calcein-AM signal in unstimulated myeloma cells – cell-based, calcein-AM fluorescence, 48 h, PK04 Diversity Set, profiling panel (AID 1166).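 Further: cells grown under basal conditions without added stimulus; test concentration not given here.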 The following applies: RPMI8226 myeloma viability, higher = more signal.
Experiment [6] is described as follows: JC-1 mitochondrial signal, unstimulated HepG2 cells – cell-based, JC-1 fluorescence, 24 h, 100 nL compound, profiling panel (AID 1167). Further: test concentration not given here. The following applies: HepG2 mitochondrial potential, higher = more signal.
Experiment [7] can be described thus: JC-1 mitochondrial signal, unstimulated adipocytes – cell-based, JC-1 fluorescence, 3T3-L1 adipocytes, 24 h, 100 nL compound, profiling panel (AID 1168). Further: test concentration not given here. The following applies: JC-1 mitochondrial fluorescence, higher = more signal, called active from +8 up or from −8 down.
The nature of experiment [8]: JC-1 mitochondrial signal, unstimulated myeloma cells – cell-based, JC-1 fluorescence, RPMI8226, 24 h, 100 nL compound, profiling panel (AID 1169). Further: test concentration not given here. The following applies: JC-1 mitochondrial potential fluorescence, higher = more signal.
Experiment [9] is described as follows: JC-1 mitochondrial signal, unstimulated MM1S myeloma – cell-based, JC-1 fluorescence, 24 h, 100 nL compound, profiling panel (AID 1170). Further: test concentration not given here. The following applies: MM1S mitochondrial potential, higher = more signal.
A short description of experiment [10]: resazurin metabolic signal in A549 cells – cell-based, resazurin fluorescence, 24 h, PK04 Diversity Set, profiling panel (AID 1171). Further: test concentration not given here. The following applies: A549 viability, higher = more signal, called active from +8 up or from −8 down.
Experiment [11] can be described thus: resazurin metabolic signal in HepG2 cells – cell-based, resazurin fluorescence, 24 h, PK04 Diversity Set, profiling panel (AID 1172). Further: test concentration not given here. The following applies: HepG2 viability, higher = more signal.
Experiment [12] can be described thus: budding yeast growth changes without added modifier – OD600, strain BY4716, 24 h, basal condition, primary screen (AID 1173). The following applies: S. cerevisiae BY4716 growth, OD600, 24 h; higher = more signal, called active from +8 up or from −8 down.
Experiment [13] in a line: viability profiling in MM1S myeloma cells – cell-based, resazurin fluorescence, basal, 24 h, PK04 Diversity Set, profiling panel (AID 1174). Further: test concentration not given here. The following applies: higher = more signal, called active from +8 up or from −8 down. Background: The colour change of resazurin is a common sign of viable cells or microbes.
Experiment [14] concerns the target Dihydroorotate dehydrogenase (quinone), mitochondrial (Plasmodium falciparum (isolate 3D7)) (UniProt Q08210). Description: inhibition of P. falciparum DHODH – biochemical, C-terminal His tag, absorbance 600 nm, primary screen (AID 1175).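 Further: recombinant parasite enzyme with a five histidine tag at its C terminus; test concentration not given here.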 The following applies: PfDHODH enzyme, DCIP absorbance 600 nm; higher = more signal, called active from +8 up or from −8 down.
A short description of experiment [15]: inhibition of PAO1 biofilm formation – strain PAO1, LB-PBS medium, absorbance 600 nm, primary screen (AID 1176). Further: test concentration not given here. The following applies: P. aeruginosa PAO1 growth/biofilm, A600, 12 h; higher = more signal.
Experiment [16] can be described thus: growth modulation of vineyard yeast isolate – strain RM11-1a, OD600, basal, 24 h, primary screen (AID 1177).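 Further: cultures grown under basal conditions with no added stressor; test concentration not given here.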 The following applies: S. cerevisiae RM11-1a growth, OD600, 24 h; higher = more signal, called active from +8 up or from −8 down.
Experiment [17] can be described thus: growth of efflux-deficient E. coli DRC39 – strain DRC39, OD650, 24 h, E. coli filamentation inducers, primary screen (AID 1178).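 Further: growth measured as culture turbidity by optical density at 650 nm; test concentration not given here.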 The following applies: E. coli DRC39 acrAB, higher = more signal, called active from +8 up or from −8 down.
Experiment [18] in a line: growth of efflux-deficient E. coli DRC39 – strain DRC39, OD650, 48 h, E. coli filamentation inducers, primary screen (AID 1179).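 Further: screen aims at cell division blockers that make cells filament.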 The following applies: E. coli DRC39 delta-acrAB growth, higher = more signal, called active from +8 up or from −8 down.
Experiment [19] in a line: viability profiling in RPMI8226 myeloma cells – cell-based, resazurin fluorescence, basal, 24 h, PK04 Diversity Set, profiling panel (AID 1180).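 Further: RPMI8826 multiple myeloma cell line at 5000 cells per well; test concentration not given here.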 The following applies: higher = more signal.
For experiment [20], the target named is E3 ubiquitin-protein ligase XIAP (Homo sapiens) (UniProt P98170). The experiment is described as follows: small molecules binding XIAP protein – biophysical, small-molecule microarray, fluorescence 635 nm, primary screen (AID 1181).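 Further: score merges 667 nm emission and signal to noise over triplicate slides.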 The following applies: higher = more signal.
E3 ubiquitin-protein ligase XIAP (Homo sapiens), sequence (P98170 whole entry, looked up): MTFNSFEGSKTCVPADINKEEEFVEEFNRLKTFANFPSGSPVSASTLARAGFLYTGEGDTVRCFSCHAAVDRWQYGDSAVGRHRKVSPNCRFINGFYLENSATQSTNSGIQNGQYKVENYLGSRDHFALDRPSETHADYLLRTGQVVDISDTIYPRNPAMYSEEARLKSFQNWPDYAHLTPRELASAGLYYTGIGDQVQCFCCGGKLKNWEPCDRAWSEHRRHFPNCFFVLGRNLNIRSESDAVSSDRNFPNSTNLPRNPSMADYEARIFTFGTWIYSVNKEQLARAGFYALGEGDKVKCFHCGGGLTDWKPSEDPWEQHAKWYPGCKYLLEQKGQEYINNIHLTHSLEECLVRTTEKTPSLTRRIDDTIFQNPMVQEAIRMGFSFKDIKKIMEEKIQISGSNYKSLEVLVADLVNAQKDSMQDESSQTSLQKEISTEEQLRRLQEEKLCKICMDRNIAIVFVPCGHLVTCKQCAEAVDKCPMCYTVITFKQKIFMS

Dihydroorotate dehydrogenase (quinone), mitochondrial (Plasmodium falciparum (isolate 3D7)), sequence (Q08210 whole entry, looked up): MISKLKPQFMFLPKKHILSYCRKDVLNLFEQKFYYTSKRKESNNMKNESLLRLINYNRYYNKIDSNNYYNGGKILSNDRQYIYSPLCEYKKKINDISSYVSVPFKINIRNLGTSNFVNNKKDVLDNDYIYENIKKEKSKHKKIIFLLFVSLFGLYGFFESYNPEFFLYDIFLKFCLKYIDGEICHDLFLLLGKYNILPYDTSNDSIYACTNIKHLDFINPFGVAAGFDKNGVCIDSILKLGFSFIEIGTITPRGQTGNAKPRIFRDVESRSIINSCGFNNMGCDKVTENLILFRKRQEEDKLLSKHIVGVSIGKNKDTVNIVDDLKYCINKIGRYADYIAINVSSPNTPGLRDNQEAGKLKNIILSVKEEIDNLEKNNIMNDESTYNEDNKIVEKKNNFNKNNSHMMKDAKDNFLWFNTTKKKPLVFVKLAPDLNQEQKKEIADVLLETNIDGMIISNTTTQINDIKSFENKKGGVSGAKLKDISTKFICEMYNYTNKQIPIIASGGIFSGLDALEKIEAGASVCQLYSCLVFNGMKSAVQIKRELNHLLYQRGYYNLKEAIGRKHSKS

Regarding `CCOC(=O)[C@H]1C[C@H]2O[C@@]23C[C@H]1C(=O)N1CCCC1[C@@H]3O[Si](C)(C)C(C)(C)C` (stereo not given in full), the z-score in experiment [1] was -0.486; in experiment [2], 0.729; in [3] it was -0.154; in [4] it was -0.337; in experiment [5], -0.5; in experiment [6], -0.625. The z-score was -0.166 (inactive) in experiment [7]; -0.366 in experiment [8]; 0.193 in [9]; -0.456 (inactive) in experiment [10]; -0.332 in experiment [11]; -4.67 (inactive) in experiment [12]. Also, the z-score in [13] is -0.88 (inactive); in experiment [15], 0.367 (inactive); in [16], -0.521 (inactive); in experiment [17], -0.205 (inactive); in experiment [18], -0.595 (inactive); in [19], 0.0096. The composite z-score is -0.17 (inactive) in experiment [14] and -0.083 in experiment [20].

Consider `Cc1ccc(S[C@]2(C(=O)NCC(C)C)CC(=O)N(Cc3ccccc3Cl)[C@@H]2c2ccc(CO)cc2)cc1`, for which the z-score in [1] was 1.63; in experiment [2], 0.114; in experiment [3], -0.45; in experiment [4], -0.226; in [5] it was 0.845; in [6], -0.595. The z-score is -0.254 (inactive) in [7]; -0.492 in experiment [8]; 0.767 in [9]; -0.0989 (inactive) in experiment [10]; -0.0675 in experiment [11]; -0.511 (inactive) in [12]. Also, the z-score in [13] was 0.196 (inactive); in [15], -0.205 (inactive); in [16], 0.343 (inactive); in experiment [17], -0.115 (inactive); in experiment [18], -0.219 (inactive); in experiment [19] it was 0.405. In addition, the figures for the composite z-score in experiment [14] and in experiment [20] were -0.223 (inactive) and 0.012, respectively.

`Cc1ccccc1C(O)C1C=CC2C(=O)N(C)C(=O)C2N1N1CCCCC1` (stereo not given): the z-score was -0.578 in experiment [1]; -1.18 in experiment [2]; -0.979 in experiment [3]; -0.587 in experiment [4]; -0.436 in experiment [5]; -1.64 in [6]. For the same molecule, the z-score was -1.01 (inactive) in experiment [7]; 0.207 in [8]; 0.201 in experiment [9]; -0.464 (inactive) in experiment [10]; -0.424 in experiment [11]; 0.492 (inactive) in experiment [12]. Further, the z-score in experiment [13] is -1.24 (inactive); in experiment [15], 0.723 (inactive); in experiment [16] it was -0.252 (inactive); in [17] it was -0.751 (inactive); in [18], -0.495 (inactive); in [19] it was -1.64. Moreover, the composite z-score in experiment [14] was -0.318 (inactive); in experiment [20] it was 0.124.

Consider `COCCCNC(=O)[C@@]1(c2ccc([N+](=O)[O-])cc2)CC(=O)N(CC23CC4CC(CC(C4)C2)C3)[C@@H]1c1ccc(CO)cc1`, for which the z-score in experiment [1] was -0.995; in experiment [2], 0.109; in experiment [3] it was 0.198; in [4], -1.93; in experiment [5], -2.42; in [6], 0.461. Moreover, the z-score was -0.381 (inactive) in experiment [7]; 0.0554 in experiment [8]; -0.784 in experiment [9]; -0.968 (inactive) in experiment [10]; -1.04 in [11]; -0.67 (inactive) in [12]. The z-score in experiment [13] is -1.62 (inactive); in experiment [15], 0.981 (inactive); in [16], -0.24 (inactive); in experiment [17], 0.788 (inactive); in experiment [18], 0.351 (inactive); in experiment [19] it was -1.96. The values for the composite z-score in experiment [14] and in experiment [20] were 0.431 (inactive) and 0.0374, respectively.

As for `CC(C)NC(=O)[C@@H]1c2ccccc2C(=O)N(Cc2ccccc2)[C@H]1c1ccc(CO)cc1`, the z-score in experiment [1] is 0.831; in experiment [2], -0.46; in experiment [3], -0.116; in [4], -1.42; in [5], -0.238; in experiment [6], 0.681. In addition, the z-score in experiment [7] was -1.5 (inactive); in [8], 0.00231; in experiment [9], -0.0636; in [10], 0.748 (inactive); in [11] it was -0.043; in [12], 0.349 (inactive). The z-score is -0.889 (inactive) in experiment [13]; 0.292 (inactive) in experiment [15]; -0.714 (inactive) in experiment [16]; 0.0003 (inactive) in [17]; -0.176 (inactive) in experiment [18]; -0.239 in [19]. For the same molecule, the composite z-score is 0.0505 (inactive) in experiment [14] and -0.0473 in [20].

Turning to `C#CCN(C(/C=C/c1ccccc1)CO)C(C(=O)O)c1ccccc1` (stereo not given), the z-score was -0.341 in experiment [1]; 1.45 in [2]; -0.996 in [3]; -0.659 in experiment [4]; -1.23 in experiment [5]; 0.277 in experiment [6]. Besides, the z-score in experiment [7] is 1.08 (inactive); in experiment [8] it was -0.782; in [9], 0.0117; in experiment [10], -0.668 (inactive); in experiment [11] it was -0.589; in experiment [12] it was -2.64 (inactive). For the same molecule, the z-score was 0.274 (inactive) in [13]; -0.565 (inactive) in experiment [15]; -0.643 (inactive) in [16]; 1.6 (inactive) in [17]; -0.198 (inactive) in experiment [18]; -0.0777 in experiment [19]. For the same molecule, the values for the composite z-score in experiment [14] and in experiment [20] were -3.17 (inactive) and -0.175, respectively.

With `Cc1ccc(F)cc1S(=O)(=O)N[C@@H]1CCN(Cc2ccc(-c3ccccc3)cc2)C1`, the z-score in [1] was -1.8; in [2], -1.3; in experiment [3], -4.73; in [4], -3.15; in [5], -4.09; in experiment [6] it was -1.82. The z-score in experiment [7] is -0.516 (inactive); in [8], -0.69; in experiment [9] it was -2.99; in experiment [10], -0.464 (inactive); in experiment [11], -0.603; in experiment [12], -19.1 (active). Besides, the z-score in experiment [13] was -3.27 (inactive); in [15], 0.425 (inactive); in experiment [16], -22.4 (active); in [17] it was -20.5 (active); in experiment [18], -20 (active); in experiment [19], -2.16. Besides, the values for the composite z-score in experiment [14] and in experiment [20] were -0.427 (inactive) and 0.0368, respectively.

With `CCOC(=O)C[C@H]1[C@H](OC(=O)c2ccc(-c3ccccc3)cc2)[C@@H](NC(=O)Cc2ccc(OC)cc2)c2cc(OCCCO)ccc2N1C(=O)c1ccc2ccccc2n1`, the z-score in experiment [1] is -0.315; in [2], -0.357; in experiment [3], 0.143; in experiment [4], -0.514; in experiment [5] it was -0.129; in experiment [6], 0.176. The z-score was 0.824 (inactive) in [7]; 0.0708 in experiment [8]; -0.625 in experiment [9]; 0.596 (inactive) in experiment [10]; -0.458 in experiment [11]; -0.533 (inactive) in experiment [12]. Further, the z-score in experiment [13] was -0.607 (inactive); in experiment [15], 0.055 (inactive); in [16], -0.586 (inactive); in experiment [17], -0.536 (inactive); in experiment [18], -0.485 (inactive); in [19] it was -0.893. Also, the composite z-score in experiment [14] was -0.236 (inactive); in experiment [20], 0.091.

For `CCCN1C(=O)[C@]2(COC(c3ccc(OCCCO)cc3)=N2)Cc2ccccc21`, the z-score was -0.78 in experiment [1]; 0.585 in experiment [2]; 0.302 in experiment [3]; -1.6 in experiment [4]; -0.688 in [5]; -0.0681 in experiment [6]. For the same molecule, the z-score was -0.919 (inactive) in experiment [7]; 0.391 in experiment [8]; 0.148 in experiment [9]; 0.212 (inactive) in experiment [10]; 0.0036 in experiment [11]; -1.69 (inactive) in [12]. The z-score was -0.543 (inactive) in experiment [13]; -0.152 (inactive) in experiment [15]; 0.235 (inactive) in experiment [16]; -0.011 (inactive) in experiment [17]; -0.0774 (inactive) in experiment [18]; -0.454 in experiment [19]. The composite z-score in [14] is -0.238 (inactive); in experiment [20], -0.195.
